AMA1 RON2 block = disrupts binding of P. falciparum AMA1 to RON2 | AlphaScreen AMA1-biotinylated RON2 peptide binding | Potency, µM (series often up to 58.2 µM), inactives show top-dose activity change, negative = inhibition, usual class: inhibitors | hit rate 0.2% among 360,000;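 note: potency is the fitted concentration of half-maximal effect; 0% = vehicle wells and -100% = peptide control; nearly all actives have a fitted effect of over 45% in size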
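AMA1 (3D7) with his tag at 25 nM final met compounds first, then biotinylated RON2 peptide at 25 nM; detection used donor plus acceptor beads, 10 µg/mL apiece, read by AlphaScreen after 30 min at room temperature.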
Shiga toxin inh = Shiga toxin inhibition; Vero cells, Shiga toxin protein synthesis inhibition reporter; inhibition, % at 38.7 µM; hit rate 9.2% among 290,000; in the data active = inhibition mostly above about 28%, no sharp cut-off; inactive = mostly below about 43%; note: 0% is about no effect
Pf growth 48h = inhibits P. falciparum growth in the first generation, 48 h; P. falciparum luciferase growth in erythrocytes, 48 h; Potency, µM (top dose mostly 28.7 µM), without a hit: at the top dose activity change, negative = inhibition, usual class: inhibitors; hit rate 5.9% among 310,000; note: potency is the fitted concentration of half-maximal effect; % is set by controls: 0 for no effect and ±100 for the full control effect
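Luciferase-expressing P. falciparum in infected erythrocytes (2% hematocrit, 0.1% parasitemia final) in RPMI 1640/0.5% Albumax were exposed to compound for 48 hours at 37 C, 5% CO2; growth read as luminescence.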
Cycloheximide cs = counter-screen hit for Shiga toxin inhibitors, cycloheximide; max response, %; AID 2314; hit rate 12% among 300,000; cell reporter, cycloheximide protein synthesis inhibition counterscreen; in the data active = max response mostly above about 13%, no sharp cut-off; inactive = mostly below about 14%; note: read at 38.3 µM for the half of the compounds with a filed dose; 0% is about no effect
Pf growth 96h = inhibits malaria parasite growth, 96 h | Potency, µM (doses to about 28.7 µM), for the others: at the top dose activity change, negative = inhibition, actives largely listed as inhibitors | hit rate 6.9% among 320,000 | P. falciparum luciferase reporter growth, 96 h; note: potency is the fitted concentration of half-maximal effect; % is set by controls: 0 for no effect and ±100 for the full control effect
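Cell-based qHTS: luciferase-tagged P. falciparum in erythrocytes (2% hematocrit, 0.05% parasitemia final) incubated with compounds for 96 hours, 37 C, 5% CO2; luciferase detection reagent then added and luminescence measured.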
HCV inh = HCV inhibition; Huh7.5.1 HCVcc-Cre infection, luciferase reporter, 44 h; Potency, µM (doses to about 41.8 µM), for the others: at the highest dose activity change, negative = inhibition, actives largely listed as inhibitors; hit rate 3.4% among 340,000; note: potency is the fitted concentration of half-maximal effect; % is set by controls: 0 for no effect and ±100 for the full control effect
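Infectious HCV cell culture screen: compound-treated cells (1,000/well, pre-plated 4 h) are infected with HCVcc-Cre at roughly 0.5 moi and grown 44 h. Infection is quantified by luciferase signal after 15 min substrate incubation at room temperature.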
Active calls of the source: *; ? = inconclusive; nt = no result shown; ! = not confirmed by another sample; [ ] = dose if it differs, or a comment. Compounds with a hit are over-represented: about 21% of the library has one in this group of screens. Unless noted, calls come from the whole dose curve; as a rule, active = well fitted curve in the direction sought with a large enough effect; inconclusive = small, poorly fitted or top-dose-only effect, or another doubt; inactive = no such curve, though single readings can be large; an effect the other way counts as inactive or inconclusive.

SMILES | AMA1 RON2 block | Shiga toxin inh | Pf growth 48h | Cycloheximide cs | Pf growth 96h | HCV inh
CCn1cc(CN2CCN(CCc3ccccc3)C(CCO)C2)c(C)n1 (stereo not given) | 11% | -4 | 8% | -2 | 19% | 9%
O=C(NCCCN1CCOCC1)c1cc(-c2cccs2)on1 | 0% | 160* | 39% | 42* | nt | -11%
O=C1c2ccccc2C(c2nnnn2-c2ccc3ccccc3c2)N1C1CC1 (stereo not given) | 1% | nt | nt | nt | nt | nt
COc1cc(NC(=O)c2ccccc2)c(OC)cc1NC(=O)CN1C(=O)NC2(CCCCC2)C1=O | 100% | nt | ? | nt | ? | ?
COc1ccc(OCc2cc(C(=O)N(C)C3CCOCC3)no2)c2ccccc12 | -8% | 101* | -19% | 47* | -4% | -4%
CC(Oc1ccccc1Br)C(=O)N1CCc2ccccc21 (stereo not given) | -1% | 79* | -84% | 51* | 70% | 3%
Oc1ccc(N2CCN(c3ccnc4cc(Cl)ccc34)CC2)cc1 | -18% | 22 | 3.3µM* | -3 | 2.3µM* | -25%
COc1ccccc1CC(=O)Nc1ccc2nc(C)sc2c1 | -9% | 80* | 54% | 25* | 34% | -3%
COc1ccc(C#Cc2cnc3c(c2)C(=O)N([C@@H](C)CO)C[C@@H](C)[C@@H](CN(C)CC2CCOCC2)O3)cc1 | -7% | nt | nt | nt | nt | nt
COc1cc(C2Nc3cccc4cccc(c34)N2)ccc1O | -13% | -11 | ? | 0 | ? | -7%
COc1cccc(C(=O)OCC(=O)NCCCc2ccccc2)c1 | 6% | -7 | nt | -2 | 18% | 11%
CN(Cc1ccccc1)C(=O)COC(=O)c1ccc[nH]c1=O | -14% | nt | nt | nt | nt | 18%
NC(=O)[C@H]1CC2(CC(c3cccc(NC(=O)CC(c4ccccc4)c4ccccc4)c3)=NO2)CN1C(=O)c1ccccc1C(=O)c1ccccc1 (stereo not given in full) | 4% | 15 | 9.3µM* | -6 | 8.3µM* | -18%[8.37 µM]
CCC(=O)Nc1cccc(C2=NOC3(C2)C[C@@H](C(N)=O)N(C(=O)c2ccccc2C(=O)c2ccccc2)C3)c1 (stereo not given in full) | 14% | -2 | ? | -4 | ? | 2%
O=c1c2ccccc2nc(-c2ccccc2)n1-c1ccccc1O | 6% | 12 | ? | 1 | ? | 14%
CCC(=O)O | nt | 61 | nt | 25 | nt | nt
O=C(c1ccc(Cl)c(Cl)c1)N1CCC(=O)N(C(COCc2cccc(C(F)(F)F)c2)Cc2ccccc2)CC1 (stereo not given) | -6% | 7 | ? | 4 | 13µM* | 5%[8.37 µM]
CCCc1ccc2oc(C(=O)N3CCC(O)CC3)c(C)c2c1 | 1% | 70* | 31% | 44* | 19% | ?
Cc1cc(C)c(OCC(=O)OCC(=O)N2CCCc3ccccc32)c(C)c1 | 0% | nt | 9% | nt | ? | 18%
Cc1cc(C(=O)CN2C(=O)NC3(CCCCC3)C2=O)c(C)n1Cc1ccc2c(c1)OCO2 | -19% | 96* | ? | 27* | 0% | -15%
FC(F)Sc1ccc(NC(=S)NC2CCCCC2)cc1 | 0% | 114 | nt | 31* | ? | ?
COc1ccc(/C(C)=N/NC(=O)CNC(=O)Cc2ccccc2)c(OC)c1 | 22% | -5 | -10% | 1 | 54% | -12%
O=CN1CCN(C(=S)NC(=O)c2ccc(Cl)cc2)CC1 | 127% | 14 | -2% | 2 | 9% | 19%
CCOC(=O)c1cnc(SSc2ncc(C(=O)OCC)c(N)n2)nc1N | 8% | nt | -9% | -3 | ? | ?
CCOc1ccc2nc(NC(=O)CN3CCOCC3)sc2c1 | -5% | 87* | 4.1µM* | 37* | 1% | 2%
CC(C)OC(=O)Nc1ccc2nc(-c3cscn3)[nH]c2c1 | nt | nt | -18% | nt | -21% | nt
Cc1ccc(NS(=O)(=O)c2csc(C(N)=O)c2)c(C)c1 | -4% | -4 | 7.4µM* | 4 | 4.1µM* | -10%
COc1ccc(-c2nn(-c3ccccc3)cc2C(=O)OCC(=O)c2ccc(C)c([N+](=O)[O-])c2)cc1 | -3% | -13 | 10µM* | -1 | ? | 7.1µM*
COc1ccc(N2CCN(c3ccnc4cc(Cl)ccc34)CC2)cc1 | -18% | 21 | ? | 0 | 7.4µM* | ?
CCc1nnc(NC(=O)C=C(C)C)s1 | -4% | 39* | 163% | 32* | ? | 2%
